Screening results as filed in PubChem BioAssay.
SARS PLpro yeast – SARS-CoV PLP inhibition in yeast | S. cerevisiae expressing SARS-CoV PLpro, growth rescue | Potency, µM (series often up to 32.9 µM), inactives show at the highest dose activity, positive = growth rescue, usual class: activators | 330,000 tested, 0.19% active | AID 485353; calls by dose curve; further: potency means the concentration at half of the fitted maximal effect; 0% is about no effect; nearly all actives have a fitted effect of over 55% in size
Cycloheximide cs – affects cycloheximide protein synthesis inhibition readout, counter-screen | cell reporter, cycloheximide protein synthesis inhibition counterscreen | max response, % | 300,000 tested, 12% active | AID 2314; in the data active means max response mostly above about 13%, no sharp cut-off; inactive means mostly below about 14%; further: read at 38.3 µM for the half of the compounds with a filed dose; 0% is about no effect
Shiga toxin inh – Shiga toxin inhibition; Vero cells, Shiga toxin protein synthesis inhibition reporter; inhibition, % at 38.7 µM; 290,000 tested, 9.2% active; in the data active means inhibition mostly above about 28%, no sharp cut-off; inactive means mostly below about 43%; further: 0% is about no effect
Pf growth 96h – inhibits malaria parasite growth, 96 h; 320,000 tested, 6.9% active; P. falciparum luciferase reporter growth, 96 h; Potency, µM (series often up to 28.7 µM), for inactives: at the highest dose activity change, negative = inhibition, actives largely listed as inhibitors; further: potency means the concentration at half of the fitted maximal effect; on the % scale 0 is the no-effect control and ±100 the full control effect
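Readout is luminescence from an integrated firefly luciferase in P. falciparum. Red cells, 2% hematocrit and 0.05% parasitemia final, were cultured with compound through two parasite generations (96 hours) at 37 C, 5% CO2.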
Pf growth 48h – inhibits P. falciparum growth in the first generation, 48 h; P. falciparum luciferase growth in erythrocytes, 48 h; AID 504832; 310,000 tested, 5.9% active; Potency, µM (series often up to 28.7 µM), without a hit: top-dose activity change, negative = inhibition, actives largely listed as inhibitors; further: potency means the concentration at half of the fitted maximal effect; on the % scale 0 is the no-effect control and ±100 the full control effect
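Compounds are pin-transferred into medium, infected erythrocytes (2% hematocrit, 0.1% parasitemia final) are added, and plates sit one parasite generation at 37 C in 5% CO2. Detection reagent is then added and luminescence measured.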
NS1 function inh – blocks influenza NS1 protein function. Potency, µM (series often up to 46.1 µM), without a hit: top-dose activity, positive = more growth. 270,000 tested, 0.4% active; calls by dose curve; further: potency means the concentration at half of the fitted maximal effect; actives are rising curves; nearly all actives have a fitted effect of over 50% in size
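Compounds were scored for reversing the slow growth caused by influenza A NS1 in S. cerevisiae, measured by optical density at 600 nm. Assay medium contained 2% galactose at pH 6.0; NS1-free yeast of the same strain were the positive control.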
* hit, by the source's call; i = inactive; ? = inconclusive; . = no result given. Sampled rows, rich in hits. Any-hit rate of the full collection: about 21%. Unless noted, the call rests on the fitted dose curve; in most records, active means well fitted inhibition curve with a large enough effect; inconclusive means small, poorly fitted or top-dose-only effect, or another doubt; inactive means no such curve, though single readings can be large or run the other way.

SMILES | SARS PLpro yeast | Cycloheximide cs | Shiga toxin inh | Pf growth 96h | Pf growth 48h | NS1 function inh
CCSc1nnc(NC(=O)c2nc(S(=O)(=O)Cc3ccc(F)cc3)ncc2Cl)s1 | 1.4% | 50.4* | 75.0* | -24.7% | 17.7% | ?
O=C(Nc1nnc(S(=O)(=O)N2CCOCC2)s1)c1ccc(Cl)cc1 | -3.6% | -1.7 | 29.2 | -5.7% | ? | 12.5%
N/C(=N\OC(=O)c1ccco1)c1ccc(Br)cc1 | -15.5% | 38.7* | 95.0* | 86.7% | 45.0% | -184.6%
CC(C)n1c(SCC(=O)Nc2ccccc2)nc2c1c(=O)n(C)c(=O)n2C | 4.1% | -1.4 | -3.3 | ? | 11.7µM* | 0.5%
COc1cc2c(cc1OC)C(c1ccccc1)N(C(=O)C(C)(C)C)CC2 (stereo not drawn) | -0.8% | 1.4 | -6.5 | 2.4% | 30.3% | -1.6%
O=[N+]([O-])c1ccc(Cl)c(/C=N/NC(=S)Nc2ccccc2)c1 | 1.1% | 1.3 | -11.7 | ? | ? | 4.3%
CC(=O)Nc1ccc2oc(-c3cc(F)c(F)cc3Cl)nc2c1 | -1.6% | 32.2* | 180.7* | ? | 86.1% | -0.9%
Cc1nc(C)c(CC(=O)N2CCc3c([nH]c4ccccc34)C2c2ccccn2)s1 (stereo not drawn) | 2.0% | -3.3 | -1.7 | 10.4µM* | ? | 0.5%
CN(C)C[C@H]1CCC[C@@H](CN(C)C)C1=O | . | . | . | . | . | -2.8%
COc1cccc(N2CCN(S(=O)(=O)c3ccc4ccccc4c3)CC2)c1 | -0.9% | . | . | 4.5% | 11.6% | .
COc1ccc(/C=C2\SC(=S)N(CCCC(=O)N3CCOCC3)C2=O)cc1OC | 0.6% | -4.9 | 36.8 | 0.0% | -28.4% | 9.0%
CCN(CC)c1ccc(N=Cc2c(O)n(-c3ccc(OC)cc3)c(=O)[nH]c2=O)cc1 | -0.7% | -0.8 | -11.0 | 10.4µM* | . | -0.1%
O=C(c1cc(COc2c(F)cccc2F)on1)N(Cc1ccccc1)CC1CC1 | 5.9% | 18.3* | 27.1 | -15.9% | 0.9% | -24.2%
CCc1ccc(NC(=O)CSc2nnnn2-c2cccnc2)cc1 | . | 9.0 | 10.0 | ? | 29.1% | 10.7%
c1ccc2c(Nc3ccc(N4CCOCC4)cc3)nc(N3CCOCC3)nc2c1 | 2.8% | 2.7 | -6.6 | -23.9% | ? | 14.6%
Oc1ccc(/C=N/NC(=S)Nc2cccnc2)cc1 | -1.4% | 48.2* | 81.5* | 169.9% | 155.7% | 7.1%
CCCc1ccc(OCc2ccc(C(=O)O)o2)c(OC)c1 | 2.5% | 74.4* | 133.5* | 202.3% | 177.5% | -2.6%
CCOc1ccc(CCNC(=O)COC(=O)CNS(=O)(=O)c2ccc(NC(C)=O)cc2)cc1OCC | -1.9% | . | . | 8.28µM* | ? | .
O=C(OCC(=O)N1CCCCCC1)c1ccc([N+](=O)[O-])cc1Cl | 4.3% | 15.0* | 27.1 | -11.4% | ? | -1.0%
Cc1ccccc1C(=O)Oc1ccccc1C(=O)N1CCOCC1 | 8.0% | -1.9 | 10.0 | 8.28µM* | -13.5% | 0.7%
COc1ccc(C(=O)C(CN2CCOCC2)c2ccccc2)cc1 (stereo not drawn) | -35.8% | 1.9 | -6.9 | ? | . | -201.0%
O=[N+]([O-])c1ccc(NC(=S)N/C(=N/CS(=O)(=O)c2ccccc2)c2ccccc2)cc1 | 6.4% | 27.9* | 55.8* | ? | -29.6% | 4.8%
CN(C)/C=N/N(C)c1ncccc1[N+](=O)[O-] | 0.5% | -1.5 | -8.8 | 16.7% | 1.2% | ?
O=C(CSc1nnc(Cc2ccccc2)o1)c1cc(F)ccc1F | -1.6% | 13.4 | 21.6 | -18.3% | -11.1% | 4.4%
CNc1cc2c(Nc3cccc(Br)c3)ncnc2cn1 | . | -2.8 | -4.2 | . | . | .
SMILES | SARS PLpro yeast | Cycloheximide cs | Shiga toxin inh | Pf growth 96h | Pf growth 48h | NS1 function inh
C/C(N)=C(/C#N)C(=O)CSc1nc2ccc(C)cc2[nH]1 | -5.7% | 56.2* | 86.0* | 167.7% | 151.3% | -7.6%
O=c1c2ccccc2nc2sc(Nc3cccc(C(F)(F)F)c3)nn12 | . | . | . | -3.5% | 11.4% | .
CCOC(=O)c1cnc2ccc(OCC)cc2c1NCCCN1CCOCC1 | 4.9% | 17.6* | 14.7 | 5.9% | ? | -0.7%
C=C(C)CN(CC)c1ccc(N2C(=O)CCCC2=O)cc1[N+](=O)[O-] | 0.1% | 0.7 | 18.1 | 57.0% | -11.9% | 7.5%
Cc1nc2ccccc2nc1OCC(=O)Nc1cc(C(F)(F)F)ccc1N1CCOCC1 | -3.9% | -2.0 | -15.8 | 5.6% | 11.7µM* | -10.2%
Nc1nc(SCC(=O)NC2CCCC2)[nH]c(=O)c1NC(=O)c1cccs1 | 3.9% | -1.2 | -2.5 | 35.6% | 13.0% | -65.0%
CCOc1cccc2sc(NN)nc12 | -3.5% | 0.9 | -13.2 | ? | ? | .
Cc1ccc(C2(C)NC(=O)N(CC(=O)NNC(=O)c3cc(C)oc3C)C2=O)cc1 (stereo not drawn) | 2.2% | . | . | 48.2% | 17.7% | .
Cc1cccc(Nc2nc(NCC3CCCO3)nc(N)c2[N+](=O)[O-])c1 (stereo not drawn) | 0.8% | -5.0 | -6.7 | ? | 1.1% | -4.8%
CC1CCC(C(C)C)C(OC(=O)Cn2c(-c3ccc(Br)cc3)[n+](C)c3ccccc32)C1 (stereo not drawn) | -1.3% | 10.9 | 7.2 | ? | 1.65µM* | -1.7%
NC(=O)NOCc1c(F)cccc1Cl | 0.3% | -1.2 | -10.4 | 35.4% | 0.0% | 0.1%
OCc1nc2ccccc2n1CCCOc1ccccc1 | 0.4% | 30.1* | 34.8* | ? | 163.6% | -2.9%
O=C(NCc1ccc(Cl)cc1)N1CCc2ccccc2C1 | 0.5% | 29.0* | 30.3 | 7.7% | 0.9% | -4.4%
Cc1ccc(C(=O)NCC(=O)OCc2csc(-c3ccccc3)n2)cc1 | 16.6% | 35.7* | 69.6* | 1.1% | 0.8% | 19.3%
COc1cc(C(=O)NC(C)CCn2cccn2)ccc1OC1CCN(C(C)=O)CC1 (stereo not drawn) | -8.9% | 1.4 | 31.5 | ? | -1.1% | 8.0%
N#CCc1nc2n(n1)Cc1ccccc1-2 | -2.4% | -4.1 | 0.7 | ? | -18.5% | 5.3%
Cn1ncc(Cl)c1C(=O)N/N=C/c1cccc(OC2CSC2)c1 | 1.3% | 13.3 | -2.2 | -10.0% | 0.9% | 8.2%
COc1ccc(CNC(=O)c2ccc(CS(=O)(=O)c3ccc(Br)cc3)o2)cc1 | -9.0% | -3.0 | -6.2 | -10.1% | -0.9% | 6.4%
Cc1ccc2c(c1)N(CC(=O)c1cccc(Cl)c1)C(=O)C(C)O2 (stereo not drawn) | 1.2% | 2.7 | -18.2 | 4.15µM* | ? | 7.0%
Oc1cc(-c2ccccc2)c2ccccc2c1 | -59.3% | -5.5 | -3.9 | 11.7µM* | ? | -18.7%
COc1ccc2cc(C(=O)C3CCCN(C(=O)CCc4cnn(C)c4)C3)ccc2c1 (stereo not drawn) | -1.6% | 26.8* | 42.6* | ? | 11.5% | -7.3%
CC(C)(C)CNCCO | . | . | . | . | . | -4.8%
C=CCc1ccc(OCc2ccc(C(=O)O)o2)c(OC)c1 | -0.4% | 56.0* | 86.8* | -1.7% | 225.6% | 4.5%
